# Source: article PMC12820563, “FoxP3 forms a head-to-head dimer in vivo and stabilizes its multimerization on adjacent microsatellites”
# The full ranking holds about 16,000 sequences; the median of “rpm ratio (pull-down/input)” is about 0.5, and the highest 2% start at about 5.5. This is one part of a sample in which the highest values are shown more often than they occur.
# Biological target: T1, MBP-FoxP3dN (Mus musculus, UniProt Q99JB6 188-423)
# T1 sequence: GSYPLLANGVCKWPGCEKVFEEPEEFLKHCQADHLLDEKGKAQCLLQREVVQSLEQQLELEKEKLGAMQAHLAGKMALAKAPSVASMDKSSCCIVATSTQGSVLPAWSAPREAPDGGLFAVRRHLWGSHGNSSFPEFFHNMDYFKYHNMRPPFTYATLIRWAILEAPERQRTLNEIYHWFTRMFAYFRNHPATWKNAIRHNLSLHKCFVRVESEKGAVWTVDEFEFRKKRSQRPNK
# Assay: PD-seq (MBP pull-down with sequencing); 20 mM Tris-HCl pH 7.5, 100 mM NaCl, 1.5 mM MgCl2, 0.4 uM protein, 0.1 uM dsDNA library, 30 min, room temperature, amylose pull-down; high values mean tight binding
# Settings: protein: recombinant; tags: His6-MBP; chain copies: 2; dsDNA, one strand shown
# Procedure, shortened: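 The N-terminus-lacking fragment of mouse FoxP3 or FoxP1 carried a His6-MBP tag and was expressed in E. coli. At 0.4 µM it was incubated with 0.1 µM Klenow-filled degenerate double-stranded DNA library for 30 min at room temperature in Tris pH 7.5 buffer with NaCl and MgCl2, and complexes were caught on amylose resin, washed three times, released with proteinase K, PCR-barcoded and Illumina-sequenced. Binding is reads-per-million enrichment of pull-down over input with replicates pooled.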
row,Sequence,binding signal
1,GATGATTGTTCTCCCAGCTGATGAATTTGTTTTTTCGAGTAAACAAATTTTCCTAATCTTTCTGTTCAAGCGCCATCTAC,6.93 RPM ratio (pull-down/input)
2,GATGATTGTTCTCCCAGCTGATGAATTGTTTACTTCGAGTAAACAAATTTTCCTAATCTTTCTGTTCAAGCGCCATCTAC,7.35 RPM ratio (pull-down/input)
3,GATGATTGTTCTCCCAGCTGATGAATTCAGCGCCTCGAGTAAACAAATTTTCCTAATCTTTCTGTTCAAGCGCCATCTAC,1.17 RPM ratio (pull-down/input)
4,GATGATTGTTCTCCCAGCTGATGAATTGCAACAATCGAGTAAACAAATTTTCCTAATCTTTCTGTTCAAGCGCCATCTAC,7.74 RPM ratio (pull-down/input)
5,GATGATTGTTCTCCCAGCTGATGAATTTATGCATTCGAGTAAACAAATTTTCCTAATCTTTCTGTTCAAGCGCCATCTAC,7.56 RPM ratio (pull-down/input)
6,GATGATTGTTCTCCCAGCTGATGAATTTACTTTCTCGAGTAAACAAATTTTCCTAATCTTTCTGTTCAAGCGCCATCTAC,1.32 RPM ratio (pull-down/input)
7,GATGATTGTTCTCCCAGCTGATGAATTTTTTATTTCGAGTAAACAAATTTTCCTAATCTTTCTGTTCAAGCGCCATCTAC,0.301 RPM ratio (pull-down/input)
8,GATGATTGTTCTCCCAGCTGATGAATTGAATCCTTCGAGTAAACAAATTTTCCTAATCTTTCTGTTCAAGCGCCATCTAC,0.33 RPM ratio (pull-down/input)
9,GATGATTGTTCTCCCAGCTGATGAATTACGTTGCTCGAGTAAACAAATTTTCCTAATCTTTCTGTTCAAGCGCCATCTAC,1.14 RPM ratio (pull-down/input)
10,GATGATTGTTCTCCCAGCTGATGAATTGTTTTGGTCGAGTAAACAAATTTTCCTAATCTTTCTGTTCAAGCGCCATCTAC,3.65 RPM ratio (pull-down/input)
11,GATGATTGTTCTCCCAGCTGATGAATTGCGCGTGTCGAGTAAACAAATTTTCCTAATCTTTCTGTTCAAGCGCCATCTAC,4.88 RPM ratio (pull-down/input)
12,GATGATTGTTCTCCCAGCTGATGAATTGAGCGCCTCGAGTAAACAAATTTTCCTAATCTTTCTGTTCAAGCGCCATCTAC,1.18 RPM ratio (pull-down/input)
13,GATGATTGTTCTCCCAGCTGATGAATTTGTATCTTCGAGTAAACAAATTTTCCTAATCTTTCTGTTCAAGCGCCATCTAC,5.56 RPM ratio (pull-down/input)
14,GATGATTGTTCTCCCAGCTGATGAATTGCCGCATTCGAGTAAACAAATTTTCCTAATCTTTCTGTTCAAGCGCCATCTAC,7.28 RPM ratio (pull-down/input)
15,GATGATTGTTCTCCCAGCTGATGAATTAATTGTCTCGAGTAAACAAATTTTCCTAATCTTTCTGTTCAAGCGCCATCTAC,3.16 RPM ratio (pull-down/input)
16,GATGATTGTTCTCCCAGCTGATGAATTTCTCCACTCGAGTAAACAAATTTTCCTAATCTTTCTGTTCAAGCGCCATCTAC,0.272 RPM ratio (pull-down/input)
17,GATGATTGTTCTCCCAGCTGATGAATTTGGTGTATCGAGTAAACAAATTTTCCTAATCTTTCTGTTCAAGCGCCATCTAC,3.25 RPM ratio (pull-down/input)
18,GATGATTGTTCTCCCAGCTGATGAATTTGGTTGTTCGAGTAAACAAATTTTCCTAATCTTTCTGTTCAAGCGCCATCTAC,5.35 RPM ratio (pull-down/input)
19,GATGATTGTTCTCCCAGCTGATGAATTGATCATTTCGAGTAAACAAATTTTCCTAATCTTTCTGTTCAAGCGCCATCTAC,0.757 RPM ratio (pull-down/input)
20,GATGATTGTTCTCCCAGCTGATGAATTGGCGAATTCGAGTAAACAAATTTTCCTAATCTTTCTGTTCAAGCGCCATCTAC,0.898 RPM ratio (pull-down/input)
21,GATGATTGTTCTCCCAGCTGATGAATTAAGCTGTTCGAGTAAACAAATTTTCCTAATCTTTCTGTTCAAGCGCCATCTAC,1.12 RPM ratio (pull-down/input)

row,Sequence,binding signal
1,GATGATTGTTCTCCCAGCTGATGAATTTGCGGCATCGAGTAAACAAATTTTCCTAATCTTTCTGTTCAAGCGCCATCTAC,1.14 RPM ratio (pull-down/input)
2,GATGATTGTTCTCCCAGCTGATGAATTTTTTTACTCGAGTAAACAAATTTTCCTAATCTTTCTGTTCAAGCGCCATCTAC,0.35 RPM ratio (pull-down/input)
3,GATGATTGTTCTCCCAGCTGATGAATTTTTTTTTTCGAGTAAACAAATTTTCCTAATCTTTCTGTTCAAGCGCCATCTAC,0.217 RPM ratio (pull-down/input)
4,GATGATTGTTCTCCCAGCTGATGAATTTTTGGAGTCGAGTAAACAAATTTTCCTAATCTTTCTGTTCAAGCGCCATCTAC,0.23 RPM ratio (pull-down/input)
5,GATGATTGTTCTCCCAGCTGATGAATTTCGGAGGTCGAGTAAACAAATTTTCCTAATCTTTCTGTTCAAGCGCCATCTAC,0.25 RPM ratio (pull-down/input)
6,GATGATTGTTCTCCCAGCTGATGAATTAAGCCATTCGAGTAAACAAATTTTCCTAATCTTTCTGTTCAAGCGCCATCTAC,4.08 RPM ratio (pull-down/input)
7,GATGATTGTTCTCCCAGCTGATGAATTATTTTGTTCGAGTAAACAAATTTTCCTAATCTTTCTGTTCAAGCGCCATCTAC,1.15 RPM ratio (pull-down/input)
8,GATGATTGTTCTCCCAGCTGATGAATTATGAATCTCGAGTAAACAAATTTTCCTAATCTTTCTGTTCAAGCGCCATCTAC,2.3 RPM ratio (pull-down/input)
9,GATGATTGTTCTCCCAGCTGATGAATTGGCTGAATCGAGTAAACAAATTTTCCTAATCTTTCTGTTCAAGCGCCATCTAC,0.239 RPM ratio (pull-down/input)
10,GATGATTGTTCTCCCAGCTGATGAATTGCTTATATCGAGTAAACAAATTTTCCTAATCTTTCTGTTCAAGCGCCATCTAC,1.61 RPM ratio (pull-down/input)
11,GATGATTGTTCTCCCAGCTGATGAATTGTTTTCCTCGAGTAAACAAATTTTCCTAATCTTTCTGTTCAAGCGCCATCTAC,4.78 RPM ratio (pull-down/input)
12,GATGATTGTTCTCCCAGCTGATGAATTTTTCAGTTCGAGTAAACAAATTTTCCTAATCTTTCTGTTCAAGCGCCATCTAC,0.248 RPM ratio (pull-down/input)
13,GATGATTGTTCTCCCAGCTGATGAATTTGATGTATCGAGTAAACAAATTTTCCTAATCTTTCTGTTCAAGCGCCATCTAC,4.63 RPM ratio (pull-down/input)
14,GATGATTGTTCTCCCAGCTGATGAATTAGTAGGGTCGAGTAAACAAATTTTCCTAATCTTTCTGTTCAAGCGCCATCTAC,1.4 RPM ratio (pull-down/input)
15,GATGATTGTTCTCCCAGCTGATGAATTGCATTCCTCGAGTAAACAAATTTTCCTAATCTTTCTGTTCAAGCGCCATCTAC,3.39 RPM ratio (pull-down/input)
16,GATGATTGTTCTCCCAGCTGATGAATTAGGCACGTCGAGTAAACAAATTTTCCTAATCTTTCTGTTCAAGCGCCATCTAC,1.03 RPM ratio (pull-down/input)
17,GATGATTGTTCTCCCAGCTGATGAATTATTCATCTCGAGTAAACAAATTTTCCTAATCTTTCTGTTCAAGCGCCATCTAC,0.399 RPM ratio (pull-down/input)
18,GATGATTGTTCTCCCAGCTGATGAATTTCGCAGCTCGAGTAAACAAATTTTCCTAATCTTTCTGTTCAAGCGCCATCTAC,2.01 RPM ratio (pull-down/input)
19,GATGATTGTTCTCCCAGCTGATGAATTAGTCGAGTCGAGTAAACAAATTTTCCTAATCTTTCTGTTCAAGCGCCATCTAC,0.367 RPM ratio (pull-down/input)
20,GATGATTGTTCTCCCAGCTGATGAATTTTGTCCGTCGAGTAAACAAATTTTCCTAATCTTTCTGTTCAAGCGCCATCTAC,0.813 RPM ratio (pull-down/input)
21,GATGATTGTTCTCCCAGCTGATGAATTGGCATTTTCGAGTAAACAAATTTTCCTAATCTTTCTGTTCAAGCGCCATCTAC,3.38 RPM ratio (pull-down/input)

row,Sequence,binding signal
1,GATGATTGTTCTCCCAGCTGATGAATTTTGCATCTCGAGTAAACAAATTTTCCTAATCTTTCTGTTCAAGCGCCATCTAC,7.18 RPM ratio (pull-down/input)
2,GATGATTGTTCTCCCAGCTGATGAATTTATACCTTCGAGTAAACAAATTTTCCTAATCTTTCTGTTCAAGCGCCATCTAC,0.85 RPM ratio (pull-down/input)
3,GATGATTGTTCTCCCAGCTGATGAATTTATTGTGTCGAGTAAACAAATTTTCCTAATCTTTCTGTTCAAGCGCCATCTAC,6.95 RPM ratio (pull-down/input)
4,GATGATTGTTCTCCCAGCTGATGAATTTTTAGCATCGAGTAAACAAATTTTCCTAATCTTTCTGTTCAAGCGCCATCTAC,0.918 RPM ratio (pull-down/input)
5,GATGATTGTTCTCCCAGCTGATGAATTAGCGCATTCGAGTAAACAAATTTTCCTAATCTTTCTGTTCAAGCGCCATCTAC,7.23 RPM ratio (pull-down/input)
6,GATGATTGTTCTCCCAGCTGATGAATTATTTTGGTCGAGTAAACAAATTTTCCTAATCTTTCTGTTCAAGCGCCATCTAC,0.995 RPM ratio (pull-down/input)
7,GATGATTGTTCTCCCAGCTGATGAATTATTCAACTCGAGTAAACAAATTTTCCTAATCTTTCTGTTCAAGCGCCATCTAC,0.381 RPM ratio (pull-down/input)
8,GATGATTGTTCTCCCAGCTGATGAATTCTAGCTGTCGAGTAAACAAATTTTCCTAATCTTTCTGTTCAAGCGCCATCTAC,0.392 RPM ratio (pull-down/input)
9,GATGATTGTTCTCCCAGCTGATGAATTCCGGCATTCGAGTAAACAAATTTTCCTAATCTTTCTGTTCAAGCGCCATCTAC,4.43 RPM ratio (pull-down/input)
10,GATGATTGTTCTCCCAGCTGATGAATTTGTGTGCTCGAGTAAACAAATTTTCCTAATCTTTCTGTTCAAGCGCCATCTAC,5.67 RPM ratio (pull-down/input)
11,GATGATTGTTCTCCCAGCTGATGAATTCTGCAATTCGAGTAAACAAATTTTCCTAATCTTTCTGTTCAAGCGCCATCTAC,4.83 RPM ratio (pull-down/input)
12,GATGATTGTTCTCCCAGCTGATGAATTGCGGACATCGAGTAAACAAATTTTCCTAATCTTTCTGTTCAAGCGCCATCTAC,0.781 RPM ratio (pull-down/input)
13,GATGATTGTTCTCCCAGCTGATGAATTTCGCGAGTCGAGTAAACAAATTTTCCTAATCTTTCTGTTCAAGCGCCATCTAC,0.675 RPM ratio (pull-down/input)
14,GATGATTGTTCTCCCAGCTGATGAATTGCGTCATTCGAGTAAACAAATTTTCCTAATCTTTCTGTTCAAGCGCCATCTAC,2.09 RPM ratio (pull-down/input)
15,GATGATTGTTCTCCCAGCTGATGAATTAACTTAGTCGAGTAAACAAATTTTCCTAATCTTTCTGTTCAAGCGCCATCTAC,0.295 RPM ratio (pull-down/input)
16,GATGATTGTTCTCCCAGCTGATGAATTCGCCAACTCGAGTAAACAAATTTTCCTAATCTTTCTGTTCAAGCGCCATCTAC,0.292 RPM ratio (pull-down/input)
17,GATGATTGTTCTCCCAGCTGATGAATTCAGCATTTCGAGTAAACAAATTTTCCTAATCTTTCTGTTCAAGCGCCATCTAC,5.86 RPM ratio (pull-down/input)
18,GATGATTGTTCTCCCAGCTGATGAATTCGCATGTTCGAGTAAACAAATTTTCCTAATCTTTCTGTTCAAGCGCCATCTAC,1.95 RPM ratio (pull-down/input)
19,GATGATTGTTCTCCCAGCTGATGAATTAATTTGCTCGAGTAAACAAATTTTCCTAATCTTTCTGTTCAAGCGCCATCTAC,3.03 RPM ratio (pull-down/input)
20,GATGATTGTTCTCCCAGCTGATGAATTCGGCATCTCGAGTAAACAAATTTTCCTAATCTTTCTGTTCAAGCGCCATCTAC,7.14 RPM ratio (pull-down/input)
21,GATGATTGTTCTCCCAGCTGATGAATTTATATTATCGAGTAAACAAATTTTCCTAATCTTTCTGTTCAAGCGCCATCTAC,1.6 RPM ratio (pull-down/input)
